Source: the supplement of paper PMC11482750
± gives the standard deviation of the averaged measurements.

Compound: CCC/C=C/C=O [trans-2-hexenal]
Test: control-subtracted net OSN firing rate; higher = stronger neuronal activation
Conditions: odorant dilution (vol/vol): 1/100
Protocol: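 Single sensillum recordings from olfactory sensory neurons. The neurons sit in the maxillary palp or antennal sensilla of D. melanogaster (wild type, mutants, or at1 empty-neuron lines expressing Or42a homologs or the A181D S307P mutant) and of four Scaptomyza species. Each odorant was given as a 1 s pulse from 20 µl loaded on filter paper at 1:100 vol/vol, diluted in mineral oil (γ-hexalactone in DMSO). Spikes were counted in a 0.5 s window starting 0.2 s after onset, background was subtracted, the count was doubled, and the mean solvent-control response was subtracted.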

Q: How did the “control-subtracted net OSN firing rate” value turn out when S. montana pb2a-like was run?
A: 1 ± 8.5 spikes/s

Q: With S. pallida pb3a-like as the target, how does the “control-subtracted net OSN firing rate” value read?
A: 109 ± 24 spikes/s

Q: With S. flava pb3a-like as the target, how does the “control-subtracted net OSN firing rate” value read?
A: -3.33 ± 9.6 spikes/s

Q: For Or67dGal4, UAS-Sfla Or42a2 at1, which “control-subtracted net OSN firing rate” value is on record?
A: 3.14 ± 12 spikes/s

Q: Which “control-subtracted net OSN firing rate” value does the source give for Canton-S (D. melanogaster) pb3a here?
A: 0.167 ± 5.6 spikes/s

Q: With S. montana pb1b-like as the target, how does the “control-subtracted net OSN firing rate” value read?
A: -11.3 ± 8.9 spikes/s

Q: For S. hsui pb1a-like, which “control-subtracted net OSN firing rate” value is on record?
A: 115 ± 18 spikes/s

Q: S. montana pb1a-like was tested. Which “control-subtracted net OSN firing rate” value did it give?
A: 145 ± 34 spikes/s

Q: How did the “control-subtracted net OSN firing rate” value turn out when S. hsui pb1b-like was run?
A: -16.3 ± 10 spikes/s

Q: With S. flava pb1a-like as the target, how does the “control-subtracted net OSN firing rate” value read?
A: 152 ± 26 spikes/s

Q: S. pallida pb2a-like was tested. Which “control-subtracted net OSN firing rate” value did it give?
A: 8.33 ± 6 spikes/s

Q: Which “control-subtracted net OSN firing rate” value does the source give for S. flava pb1b-like here?
A: -17.7 ± 8.2 spikes/s

Q: For Or67dGal4, UAS-Sfla Or42a4 at1, which “control-subtracted net OSN firing rate” value is on record?
A: 179 ± 43 spikes/s

Q: How did the “control-subtracted net OSN firing rate” value turn out when Canton-S (D. melanogaster) pb1b was run?
A: -5.33 ± 9 spikes/s

Q: For S. pallida pb1b-like, which “control-subtracted net OSN firing rate” value is on record?
A: -6.67 ± 7.2 spikes/s

Q: S. montana pb2b-like was tested. Which “control-subtracted net OSN firing rate” value did it give?
A: 5.67 ± 5.1 spikes/s

Q: With S. pallida pb1a-like as the target, how does the “control-subtracted net OSN firing rate” value read?
A: 103 ± 25 spikes/s

Q: With S. flava pb3b-like as the target, how does the “control-subtracted net OSN firing rate” value read?
A: 26 ± 42 spikes/s

Q: S. hsui pb2b-like was tested. Which “control-subtracted net OSN firing rate” value did it give?
A: 15 ± 15 spikes/s

Q: With Or67dGal4, UAS-Dmel Or42a at1 as the target, how does the “control-subtracted net OSN firing rate” value read?
A: 110 ± 52 spikes/s

Q: S. montana pb3b-like was tested. Which “control-subtracted net OSN firing rate” value did it give?
A: 8.33 ± 8.7 spikes/s

Q: S. pallida pb2b-like was tested. Which “control-subtracted net OSN firing rate” value did it give?
A: 6.67 ± 10 spikes/s

Q: How did the “control-subtracted net OSN firing rate” value turn out when Or67dGal4, UAS-Spal Or42a at1 was run?
A: 205 ± 10 spikes/s

Q: For S. montana pb3a-like, which “control-subtracted net OSN firing rate” value is on record?
A: 3 ± 5.5 spikes/s

Q: S. hsui pb3a-like was tested. Which “control-subtracted net OSN firing rate” value did it give?
A: 147 ± 24 spikes/s

Q: How did the “control-subtracted net OSN firing rate” value turn out when Or67dGal4, UAS-Sfla Or42a3 at1 was run?
A: 144 ± 32 spikes/s

Q: Canton-S (D. melanogaster) pb2b was tested. Which “control-subtracted net OSN firing rate” value did it give?
A: 0.857 ± 11 spikes/s

Q: Which “control-subtracted net OSN firing rate” value does the source give for S. flava pb2a-like here?
A: 1.67 ± 6.6 spikes/s

Q: Which “control-subtracted net OSN firing rate” value does the source give for Canton-S (D. melanogaster) pb1a here?
A: 124 ± 31 spikes/s

Q: For S. pallida pb3b-like, which “control-subtracted net OSN firing rate” value is on record?
A: -10 ± 14 spikes/s

Q: How did the “control-subtracted net OSN firing rate” value turn out when S. hsui pb2a-like was run?
A: 10 ± 12 spikes/s

Q: For Canton-S (D. melanogaster) pb3b, which “control-subtracted net OSN firing rate” value is on record?
A: -0.833 ± 5.7 spikes/s

Q: For Canton-S (D. melanogaster) pb2a, which “control-subtracted net OSN firing rate” value is on record?
A: 4.86 ± 9.6 spikes/s

Q: With S. flava pb2b-like as the target, how does the “control-subtracted net OSN firing rate” value read?
A: 15 ± 14 spikes/s

Q: For S. hsui pb3b-like, which “control-subtracted net OSN firing rate” value is on record?
A: -5 ± 4.2 spikes/s
